# Bioassay records: PubChem, several laboratories
# Shn3 inh set2 – inhibitors of Schnurri-3 3'UTR reporter in osteoblasts; Clone20 osteoblast Shn3 3'UTR firefly luciferase, 24 h; inhibition, % at 12.5 µM; 0.52% of 360,000 active;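 active means mean inhibition of at least 75% with every replicate also reaching 75%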;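 further: 0% = median of neutral control wells and 100% = pilot-screen positive control compound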
# PAX8 reporter – lowers PAX8-driven luciferase in RMG-I cells | RMG-I TPO-luciferase reporter, SteadyGlo, 24 h | 1.2% of 360,000 active | inhibition, % at 12.6 µM;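 active means mean replicate inhibition at least 60% with every replicate also reaching 60%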;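 further: luciferase light reporting Pax8 driven TPO promoter activity; plate controls were median of neutral control wells for no effect and mitoxantrone controls for full effect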
# TRPM1 prom inh – inhibitors of MITF-driven TRPM1 promoter in melanoma cells; SK-MEL-5 TRPM1 promoter luciferase, 24 h; inhibition, % at 12.5 µM; 0.83% of 330,000 active; AID 488899;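 active means mean inhibition across replicates of 60% or more, whatever share of single replicates reaches that level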
# Peg3 prom inh – reduces Peg3 promoter-driven luciferase expression in HeLa | inhibition, % at 20 µM | HeLa PEG-Prom luciferase reporter, luminescence, overnight | 1.7% of 360,000 active;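 active means inhibition of at least 50% at 20 µM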
# LMP1 NFkB inh – reduces LMP1-driven NF-kappaB luciferase signal; LMP1-induced NF-kappaB luciferase reporter cells, luminescence; inhibition, % at 12.5 µM; 0.69% of 350,000 active; AID 504558; in the data active means inhibition above about 41%;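 further: 0% = neutral control wells and 100% = reference inhibitor control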
# HIF-2a block – HIF-2a inhibition; 0.72% of 360,000 active; 786-0 RCC cells HIF-2a reporter, luciferase luminescence, overnight; inhibition, % at 18.8 µM;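 active means inhibition of the luminescence signal of 40% or more relative to plate controls, in a single-dose primary screen at 18.75 µM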
# Active calls of the source: *; . = no result shown. Shown are actives, neighbours in structure and some others; about 2.8% of the full set was active somewhere.
SMILES,Shn3 inh set2,PAX8 reporter,TRPM1 prom inh,Peg3 prom inh,LMP1 NFkB inh,HIF-2a block
O=C(NCC[C@H]1CC[C@@H](NC(=O)C2CCCC2)[C@H](CO)O1)c1cnccn1,.,-2.7,.,.,.,.
CCN1CCN(C2=C(NS(=O)(=O)c3ccccc3)C(=O)c3ccccc3C2=O)CC1,2.3,-5.7,67.2*,23.3,.,-52.9
C=CCNC(=O)[C@@H]1[C@H]2C(=O)O[C@H](c3ccccc3)[C@H](c3ccccc3)N2[C@H](c2ccccc2OCCO)[C@@]12C(=O)N(C(=O)OCCOC)c1ccc(C#CCC(C(=O)OC)C(=O)OC)cc12,.,103.6*,.,.,.,.
C[C@@H]1CCCCO[C@@H](CN(C)S(=O)(=O)c2cccs2)[C@H](C)CN([C@H](C)CO)C(=O)c2cc(NC(=O)Nc3ccc(C(F)(F)F)cc3)ccc2O1,.,79.8*,.,.,.,.
Cc1ccc(S(=O)(=O)N(C)C)cc1NC(=O)c1cc(-c2ccncc2)nc2ccccc12,8.0,-4.2,11.3,51.6*,-1.8,3.8
O=C(C[C@H]1C[C@H]2c3cc(NS(=O)(=O)c4ccccc4)ccc3O[C@H]2[C@H](CO)O1)NCC(F)(F)F,.,15.1,.,.,.,.
NS(=O)(=O)c1ccc(Cc2ncc(C(F)(F)F)cc2Cl)s1,13.8,.,0.7,3.5,-4.7,14.0
CC(=O)Nc1cccc(C(=O)/C=C/c2ccc(N(C)C)cc2)c1,-29.8,-97.1,-29.8,-250.7,3.0,-217.4
COC(=O)c1cc(=O)n(-c2ccccc2)c(=Nc2ccccc2)s1,-3.9,23.8,-5.8,32.6,7.1,29.9
O=C(C[C@@H]1C[C@@H]2c3cc(NS(=O)(=O)c4ccccc4)ccc3O[C@@H]2[C@H](CO)O1)NC1CCCCC1,.,2.4,.,.,.,.
CN1C(=O)c2cc(NC(=O)c3cccc(F)c3)ccc2OC[C@@H]2O[C@@H](CC(=O)NCc3ccccc3Cl)CC[C@@H]21,.,11.1,.,.,.,.
O=C(NC1CCCC1)c1noc2c1CCCCC2,-60.1,.,-33.7,-137.5,41.8*,-151.1
COc1cc(N2C(=O)C=CC2=O)ccc1N1C(=O)C=CC1=O,97.6*,115.4*,73.8*,110.9*,48.8*,84.5*
COc1ccc(S(=O)(=O)Nc2ccc3c(c2)C(=O)N([C@H](C)CO)C[C@H](C)[C@@H](CN(C)CC2CCCCC2)OCCCC[C@H](C)O3)cc1,.,0.8,.,.,.,.
Cc1ccc(S(=O)(=O)Nc2ccc3c(c2)C(=O)N([C@H](C)CO)C[C@@H](C)[C@@H](CN(C)CC2CCCCC2)OCCCC[C@@H](C)O3)cc1,.,88.0*,.,.,.,.
NCC(c1ccccc1Cl)c1c[nH]c2ccccc12 (stereo not given),14.1,28.5,14.4,6.8,-4.6,24.9
C=C(C)c1cccc(C(C)(C)NC(=O)N2CCN(c3ccccc3OC)CC2)c1,-7.7,106.3*,12.7,14.3,7.1,19.1
C=CCN=C1NN=C(c2ccc3c(c2)OCCO3)CS1,-10.5,-30.7,68.6*,2.0,46.6*,-17.3
CCOC(=O)N1CCN(CC(=O)Nc2ccc([N+](=O)[O-])cc2C(=O)Nc2ccccc2F)CC1,11.2,38.3,-2.7,63.7*,-6.8,9.9
C[C@@H]1CCCCO[C@@H](CN(C)Cc2ccc(C(F)(F)F)cc2)[C@@H](C)CN([C@@H](C)CO)C(=O)c2cc(NC(=O)c3ccccc3)ccc2O1,.,12.4,.,.,.,.
O=C(COc1cccc2cccnc12)Nc1nccs1,-95.4,-77.2,-34.0,-206.4,-1.2,-206.0
O=C(NCCCl)Nc1ncn[nH]1,6.3,-28.2,-5.0,100.2*,-0.6,-3.7
c1ccc(CCNc2ncnc3ccccc23)cc1,56.6,-138.4,-24.5,-268.4,-5.8,-166.7
CCC(C)NC(=O)CSc1c2c(nc3ccccc13)CCCC2 (stereo not given),-14.1,5.6,9.7,12.7,-1.9,10.2
C[C@H](CO)N1C[C@H](C)[C@H](CN(C)Cc2ccncc2)Oc2ccc(NS(=O)(=O)c3cn(C)cn3)cc2CC1=O,.,-6.3,.,.,.,.
SMILES,Shn3 inh set2,PAX8 reporter,TRPM1 prom inh,Peg3 prom inh,LMP1 NFkB inh,HIF-2a block
C[C@@H]1CN([C@H](C)CO)C(=O)c2cc(NC(=O)Nc3ccc(F)cc3)ccc2O[C@@H](C)CCCCO[C@H]1CN(C)Cc1ccc2c(c1)OCO2,.,66.4*,.,.,.,.
CCCCCOc1ccc(NS(C)(=O)=O)cc1,-24.9,.,-27.9,-159.1,78.1*,-157.8
O=c1[nH]c(C2CCN(S(=O)(=O)c3ccccc3C(F)(F)F)CC2)nc2c1nnn2Cc1ccccc1,1.6,-2.4,6.7,51.0*,-5.9,13.9
CC(Sc1ccc(Cl)cc1)C(=O)Nc1ccc2c(c1)OCO2 (stereo not given),2.2,4.3,-8.7,-16.6,-1.8,-36.2
CCOC(=O)c1ccc(-c2ccc(/C=C(\C#N)C(=O)NCc3cccs3)o2)cc1,15.5,-8.9,45.4,71.5*,-9.3,4.8
COc1cc(OC)c(OC)cc1/C=C(\C#N)C(=O)NCc1cccs1,16.6,14.8,6.1,2.4,19.5,7.6
O=C(Nc1ccccc1)Nc1ccc2c(c1)[C@@H]1C[C@@H](CC(=O)N3CCOCC3)O[C@@H](CO)[C@@H]1O2,.,10.8,.,.,.,.
COc1ccc2[nH]c(=O)c(CN(Cc3cccs3)S(=O)(=O)c3c(C)ccc4nsnc34)cc2c1,75.1,29.6,8.2,59.4*,25.7,0.9
COc1ccc(/C=C/C(=O)c2cc(F)ccc2OC(=O)c2ccc(OC)c(OC)c2)cc1OC,-9.8,2.9,-11.5,22.8,15.1,1.7
C[C@H](CO)N1C[C@H](C)[C@H](CN(C)Cc2ccc(C(F)(F)F)cc2)OCCCC[C@H](C)Oc2ccc(NC(=O)Nc3ccccc3)cc2C1=O,.,84.9*,.,.,.,.
CCNC(=O)C[C@H]1CC[C@H]2[C@@H](COC[C@@H](O)CN2C(=O)c2cccnc2)O1,.,-18.7,.,.,.,.
O=C(O)CCCc1ccc2c(c1)CCc1ccccc1-2,15.0,-34.4,87.5*,4.3,24.0,67.9*
COCC(=O)N1C[C@@H](C)[C@H](OC)CN(C)C(=O)c2cc(NC(=O)Nc3cccc(F)c3)ccc2OC[C@@H]1C,.,-3.8,.,.,.,.
